# Inconclusive results are not listed. A number with no mark means an inactive call. The source made the active and inactive calls. Calls follow the shape of the dose curve; as a rule, active = well fitted cell-killing curve with a large enough effect; inconclusive = small, poorly fitted or top-dose-only effect; inactive = flat fitted curve, though single readings scatter.
# Experiment: Cellular viability qHTS for adrenocortical cancer (ACC) cell line NCI-H295R (AID 1963990); also: nearly all actives have a fitted effect of over 60% in size;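 as to activity change, negative = viability loss: 0% = DMSO only wells and -100% = full killing with cytotoxic reference compound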
# Conditions: CellTiter-Glo ATP luminescence, 48 h; series mostly up to 46.1 µM; activity change, negative = viability loss: at the top concentration
# Procedure, shortened: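 Readout: CellTiter-Glo luminescence, 20 min RT. Exposure: 48 h, 37C/5% CO2. Cells: NCI-H295R, ITS-DMEM serum-free. Range: up to 46 uM. Analysis: 4PL fit, IC50 plus efficacy.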
# Potency is read from the fitted curve at half-maximal effect.
Compound,"activity change, negative = viability loss",Potency
C=C(C)[C@H]1CN[C@H](C(=O)O)[C@H]1CC(=O)O,8.19%,
O=C1OC(CCN2CCCCC2)OC1(c1ccccc1)c1ccccc1 (stereo not drawn),,25.9 µM (active)
CCCN1CCC[C@@H]2Cc3[nH]ncc3C[C@H]21,-1.59%,
CN(C)CCc1c[nH]c2ccc(O)cc12,-31.3% [at 92.7 µM],
C[C@H](CN1CCOCC1)C(C(=O)N1CCCC1)(c1ccccc1)c1ccccc1,-14.5% [at 92.7 µM],
COc1ccc2c(C(=O)c3ccc(Cl)cc3)c(C)n(CC(=O)O)c2c1,0.466%,
CCOP(=S)(OCC)Oc1ccc2c(C)c(Cl)c(=O)oc2c1,-21.9%,
CN1C[C@@H](NS(=O)(=O)N(C)C)C[C@@H]2c3cccc4c3c(cn4C)C[C@H]21,-0.0625%,
OC(c1ccccc1)(c1ccccc1)C1CCNCC1,-0.339%,
Nc1ccc(N)cc1,-11.9%,
CC(C)[N+](C)(CCC(C(N)=O)(c1ccccc1)c1ccccc1)C(C)C,-3.69%,
O=c1[nH]c2cc(Cl)ccc2n1C1CCNCC1,-21.4%,
Cc1c(Cl)c(=O)oc2cc(OP(=O)(OCCCl)OCCCl)ccc12,-26.6%,

# — PubChem BioAssay (NCATS)
